An excerpt weighted towards active compounds, which were near 3.8% of everything screened.
ATXN2 expr inh = reduces ATXN2 reporter expression in HEK-293 cells; HEK-293 ATXN2-luciferase reporter, luminescence, 24 h; Potency, µM (highest dose often 57 µM), actives largely listed as inhibitors; hit rate 0.72% among 360,000; AID 1745845; further: nearly all actives have a fitted effect of over 55% in size
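ATXN2-luciferase reporter cells (luciferase flanked by upstream and downstream ATXN2 gene portions) were treated 24 h at 37 °C with compounds at up to 57 uM. SteadyGlo luminescence gave expression; GF-AFC fluorescence gave viability.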
HepG2 viability = counter-screen for TGF-b inhibitors: cytotoxicity in HepG2 cells; HepG2 CAGA-GFP viability, ATP luminescence, 18 h; Potency, µM (top dose mostly 46.1 µM), actives largely listed as cytotoxic; hit rate 0.76% among 410,000; AID 588856
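CellTiter-Glo luminescence gave cytotoxicity after 18 hours at 37 degrees C. The cells were HepG2 CAGA-GFP in 1% FBS DMEM, stimulated with 500 pg/mL TGF-beta after compound addition. %Activity was normalised to no-cell wells (complete cell-killing) and DMSO (no toxicity), and curves were fitted and classified.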
S2 tox = reduces viability in counter-screen for ATXN expression inhibitors | S2 cells (HEK-293 line with an ATXN2-luciferase reporter) viability, CellTiter-Fluor protease fluorescence, 24 h | Potency, µM (highest dose often 56.7 µM), actives largely listed as cytotoxic | hit rate 0.49% among 400,000 | AID 651635; further: nearly all actives have a fitted effect of over 40% in size
Nrf2 block = blocks Nrf2 signaling | A549 ARE-Fluc reporter, luciferase luminescence, 18-24 h | Potency, µM (doses to about 46 µM), hits mostly inhibitors | hit rate 2.1% among 360,000; further: nearly all actives have a fitted effect of over 60% in size
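Nrf2 function is reported as luminescence of an ARE-controlled luciferase in A549 cells. Compounds were tested at several concentrations, and a CellTiter-Fluor read on the same wells flagged cytotoxicity.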
A549 tox = kills or reduces viability of A549 cells in Nrf2 counter-screen. AID 504648. Potency, µM (titrated, usually from 46 µM), usual class: inhibitors. hit rate 0.16% among 390,000. A549 ARE-Fluc cells, CellTiter-Fluor viability, 18-24 h
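A549 ARE-Fluc cells in 5% FBS OPTI-MEM, 5000 cells/well, rested 2 h then exposed to compounds in concentration-response for 18-24 h at 37 °C. Viability by CellTiter-Fluor fluorescence (Ex 405/Em 525) after 30 min; luciferase luminescence (BugLite, 15 min, RT) read afterwards.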
TGFb SMAD3 inh = blocks TGF-b signaling. HepG2 CAGA-GFP TGF-b/SMAD3 reporter, GFP fluorescence, 18 h; TGF-beta stimulated, 500 pg/mL final. hit rate 1.2% among 410,000. Potency, µM (doses to about 46.1 µM), usual class: inhibitors. AID 588855; further: nearly all actives have a fitted effect of over 65% in size
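GFP signal (ex488/em500-530) from TGF-beta-stimulated HEPG2 CAGA-GFP cells, 500 pg/mL final, 18 h at 37 degrees C in DMEM plus 1% FBS, normalized to unstimulated and DMSO-stimulated controls.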
Numbers stand for hits; n = inactive; u = inconclusive; x = no result given; ! = not active in a repeat; [ ] = dose if it differs, or a comment. The call rests on the fitted dose curve; in most records, active means well fitted curve in the direction sought with a large enough effect; inconclusive means small, poorly fitted or top-dose-only effect, or another doubt; inactive means no such curve, though single readings can be large; an effect the other way counts as inactive or inconclusive.

SMILES | ATXN2 expr inh | HepG2 viability | S2 tox | Nrf2 block | A549 tox | TGFb SMAD3 inh
CCc1nnc(N/N=C/c2ccccc2Cl)n1N | n | 13µM | n | n | n | 11µM
CC(C)c1ccc(NC(=O)CSC2=Nc3ccccc3C3=NC(CC(=O)NC4CCCCC4)C(=O)N23)cc1 (stereo unspecified) | x | 13µM | x | x | n | u
CN1c2ccccc2C(C)(C)[C@]12C=Cc1cc(O)ccc1O2 | n | n | u | u | n | 18µM
CCCC(=O)NC(c1ccc(C)cc1)c1ccc2cccnc2c1O (stereo unspecified) | u | n | n | u | n | u
O=C(Nc1ccc(Br)cc1)C1OCCc2ccccc21 (stereo unspecified) | n | n | n | n | n | n
O=C(NCC(=O)N1CCN(S(=O)(=O)/C=C/c2ccccc2)CC1)c1ccc(Cl)cc1 | n | n | n | n | n | n
O=C(/C(=C/c1ccc(Cl)cc1)c1nc2ccccc2[nH]1)c1ccccc1 | u | 2.5µM | x | u | u | 5µM
COc1ccc(CNC(=O)c2cc(=O)c3ccccc3o2)cc1 | n | n | n | 13µM | n | n
Cc1cc(Br)ccc1OCC(=O)N(Cc1nc(-c2ccccc2)no1)C(C)C | n | n | n | 18µM | n | n
Cc1[nH]c2ccccc2c1C(=O)CCl | x | n | 11µM | n | n | u
Cc1cc2c(c(C)c1Br)C(c1ccc3c(c1)OCO3)CC(=O)O2 (stereo unspecified) | n | n | n | n | n | 20µM
CC1CCN(S(=O)(=O)c2ccc(C(=O)N3CCCC(C(F)(F)F)C3)cc2)CC1 (stereo unspecified) | n | n | n | 21µM | n | n
COc1cc([N+](=O)[O-])c2ncsc2c1 | n | n | n | n | n | n
CN1CCC2(CC1)C1CN(C)CC=C1C(C#N)=C(N)C2(C#N)C#N (stereo unspecified) | n | n | u | n | 16.4µM! | n
COc1ccccc1C(=O)Nc1nc2ccccc2s1 | u | 11µM | n | 6.5µM | n | n
O=C(NCc1ccccc1)C1=C[C@@H](c2csc3ccccc23)C[C@@H](OCCCCO)O1 | 5.6µM | n | u | u | n | u
O=C1NC[C@H](CCCCN2C[C@H](Cc3ccccc3)N(CCc3ccc(O)cc3)C(=O)C2=O)N(CCc2ccccc2)C1=O | n | x | n | x | x | x
Cc1nn(C(C)(C)C)c(OC(=O)C(C)(C)C)c1Sc1ccccc1 | n | n | n | n[9.27 µM] | n | u
CCN(CC)CCCNC(=O)c1cc(-c2ccc(O)cc2)on1 | n | n | u | n | n | u
CC(=O)Nc1csc2ccccc12 | x | n | n | n | n | n
CCOC(=O)c1c(CSC(=N)N)n(-c2ccc(Br)cc2)c2cc(Br)c(OC(C)=O)cc12 | n | n | n | n | n | n
CCN(CC)c1ccc(C(=C2C=CC(=[N+](CC)CC)C=C2)c2cc(S(=O)(=O)O)ccc2S(=O)(=O)[O-])cc1 | 11µM | x | u | x | x | x
COc1ccc(/C=C/C(=O)Nc2ccc(N3CCOCC3)cc2)cc1 | n | n | n | n | n | n
CCOc1ccc(/C=C2/Sc3ccc(C(=O)N4CCOCC4)cc3N(C)C2=O)cc1OC | n | n | n | u | n | n
CNc1ccc(S(=O)(=O)NCC(=O)OC(C)C(=O)N(C)Cc2ccccc2)cc1[N+](=O)[O-] (stereo unspecified) | x | n | u | n | n | n
SMILES | ATXN2 expr inh | HepG2 viability | S2 tox | Nrf2 block | A549 tox | TGFb SMAD3 inh
CC1=CC(C)(C)Nc2ccc(C)cc21 | n | n | n | n | n[1.84 µM] | n
CCOC(=O)c1c(C)n(C)c2ccc(OCC(O)CN3CCCCCC3)cc12 (stereo unspecified) | n | n | 18µM | n | u | n
O=C(Nc1ccc(Br)cc1)c1cc(S(=O)(=O)NC2CCCC2)ccc1F | u | n | u | x | n | u
O=C(CCl)N1c2ccccc2Sc2ccc3ccccc3c21 | x | 11µM | u | x | x | 14µM
CCOC(=O)N1CCC(NC(=O)c2ccc3c(c2)N(Cc2ccc(F)cc2)C(=O)c2ccccc2S3=O)CC1 (stereo unspecified) | n | n | n | n | n | u
COc1cc(OC)c(NC(=O)N2CCc3c([nH]c4ccccc34)C2c2ccccc2F)cc1Cl (stereo unspecified) | n | n | n | n | n | n
CCOc1ccc(NC(=O)C2CCCN(S(=O)(=O)c3cccc4nonc34)C2)cc1 (stereo unspecified) | n | n | n | n | n | n
CCOC(=O)c1c(-c2ccc(C)o2)csc1NC(=O)COC(=O)c1ccc(NC(N)=O)cc1 | u | n | u | 16µM | n | n
COCCC1CCCCN1C(=O)c1cccc(OC2CCN(S(C)(=O)=O)CC2)c1 (stereo unspecified) | n | n | u | n | n | n
Cn1nc(-c2ccc(C(=O)Nc3ccc(F)cc3)cc2)c2ccccc2c1=O | u | n | n | 18µM | n | n
CCOC(=O)NCCc1c(C)nc2c(c(C)nn2C(C)(C)C)c1C | n | n | n | n | n | n
CC(C)CNC(=O)COC(=O)C1c2ccccc2Oc2ccccc21 | n | n | n | n | n | n
Oc1ccc(CNc2ccccc2C(F)(F)F)c2cccnc12 | x | x | x | u | n | x
O=C(CSc1nnc(-c2c[nH]c3ccccc23)o1)N(Cc1ccccc1)c1ccc(F)cc1 | u | n | u | 18µM | u | u
CCn1c2ccccc2c2cc(NC(=O)COC(=O)c3cc(OC)c(OC)cc3OC)ccc21 | u | n | u | 16.4µM | n | u
COc1ccc(/C=C\C(=O)O[C@@H]2C(O)C(O[C@@H]3OC(C)[C@H](O[C@@H]4OCC(O[C@H]5O[C@H](CO)[C@@H](O)C(O)C5O)C(O)C4O)C(O)C3O)[C@H](OC(=O)[C@]34CCC(C)(C)C[C@@H]3C3=CCC5[C@@]6(C)CC(O)C(O[C@@H]7OC(CO)C(O)[C@H](O)[C@H]7O)[C@@](C)(C(=O)O)C6CC[C@@]5(C)[C@]3(CO)CC4)O[C@H]2C)cc1 (stereo partly specified) | 7.08µM | n | 11.2µM | u | u | u
Cn1cc(S(=O)(=O)c2ccc(Cl)cc2)c(=O)c2cc(F)c(N3CCCCCC3)cc21 | x | n | x | 16.4µM | n | u
CCCCCCCCCCCC[N+](C)(C)Cc1ccccc1 | 25µM | x | 32µM | x | x | x
O=C1C(=O)c2c(C(=O)c3ccccc3)coc2-c2ccccc21 | u | 12.6µM | x | u | u | 8.91µM
Cc1cnc2ccc(F)cc2c1 | n | n | n | x | x | n
O=C(Nc1ccc2c(c1)OCO2)N1CCN(Cc2ccco2)CC1 | u | n | n | 16µM | n | n
CC(=O)c1cccc(NC(=O)Nc2ccc3c(c2)N(C)C(=O)CS3)c1 | u | n | u | 13µM | n | n
COc1ccc(NC(=O)CSc2nc(-c3ccc(OC)c(OC)c3)[nH]c2-c2ccc(C)cc2)cc1 | n | n | n | n | n | u
CON(C)C(=O)CCN(C(=O)OC(C)(C)C)c1ccccc1 | n | 0.56µM | n | n | n | n
O=[N+]([O-])c1ccc(-c2ccc(S(=O)(=O)NCCN3CCCC3)cc2)cc1 | u | n | u | 16µM | n | n
O=C(c1ccc(Nc2nccc(-c3cc4ccccc4s3)n2)cc1)N1CCC(N2CCCC2)CC1 | 19µM | x | x | x | x | x

Source: PubChem (National Center for Advancing Translational Sciences (NCATS))
